High-throughput results: PubChem, National Center for Advancing Translational Sciences (NCATS)
Many of the other results were omitted from the sample, so hits are more common in it than they were.
nsP2pro inh: inhibitors of chikungunya virus nsP2 protease. Q8JUX6. FRET peptide cleavage, nsP2pro, fluorescence 1 h. Potency, µM (highest dose often 24.9 µM), for the others: top-dose activity change, negative = inhibition, usual class: inhibitors. 31,000 tested, 1.1% active. AID 1964107; calls by dose curve; also: nearly all actives have a fitted effect of over 60% in size
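FRET cleavage of 2.5 uM peptide 2 by 150 nM CHIKV protease domain at pH 8.0 (Tris, Tween 20). Compounds at 7 concentrations (up to 25 uM) preincubated 15 min. Fluorescence read after 1 h at room temperature.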
* hit, by the source's call; i = inactive; [ ] = another dose, or the depositor's remark. % is scaled to controls: 0 for no effect and ±100 for the full control effect; potency is read from the fitted curve at half-maximal effect.

SMILES	nsP2pro inh
COc1ccc(-n2nc3n(c2=O)CCN([S+](=O)([O-])c2c(C)noc2C)C3)cc1	-18%
Cc1cc(-c2cc3c(cn2)N(C)CCN(C)C3)ccn1	-3%[39.2 µM]
NC(=O)NCC(=O)N1CCc2cc(S(=O)(=O)NCc3cccs3)ccc2C1	i
Cc1nc(N2CCCC2)c2c(C(=O)N3CCN(c4cccc(Cl)c4)CC3)c(C)oc2n1	-21%
O=C(NCc1ccncc1)c1nc2c(o1)CCN(CCCc1ccccc1)CC2	14µM*
CCc1nnc(SC(CC)C(=O)NCCOC)c2cc3occc3n12 (centres undefined)	-22%
Cc1ccc(CNC(=O)CSc2nc3c(sc4ccccc43)c(=O)n2CCCC(=O)NCCO)cc1	-8%
CCC1C(=O)NCCN1Cc1cn(-c2cccc(F)c2)nc1-c1ccc(C)o1 (centres undefined)	11µM*
CC(C)c1cccc(C(C)C)c1O	-5%
Cc1ccc(S(=O)(=O)N2CCC[C@H]2c2ccc(F)cc2)cc1	22%
O=C(O)c1ccc(-c2nc3ccncc3[nH]2)cc1	i
O=C1COCC2(CN(c3ccc(C(F)(F)F)cn3)C2)CN1c1ccccc1F	11µM*
Cc1cc(C(=O)N2CCCC3(C2)Nc2cccnc2NC3=NCc2ccccc2)nn1C (centres undefined)	-5%
O=C1Nc2ccccc2/C1=C/c1cccc(C(=O)O)c1	i
Cc1ccc(CN(Cc2ccco2)C(=O)c2ccc(Cl)cc2Cl)cc1	32%
CC(C)c1nn2c(=O)cc(COC(=O)c3ccco3)nc2s1	13µM*
O=C(c1ccc(Cn2cccn2)o1)N1CCC2(CC1)[C@H](O)C[C@@H]2O	-6%
CCOC(=O)c1ccc(Nc2nc3nonc3nc2Nc2cccc(C)c2C)cc1	-12%
COC1=C2C[C@H](C)C[C@H](OC)[C@H](O)[C@@H](C)/C=C(/C)[C@H](OC(N)=O)[C@@H](OC)/C=C\C=C(\C)C(=O)NC(=CC1=O)C2=O	12µM*
O=C(Nc1ccc(F)cc1)c1cc(-c2ccc[nH]2)n[nH]1	10µM*
Cc1ccc2nc(NC(=O)CSc3nc4c(c(=O)n3C)SC(C)C4)sc2c1 (centres undefined)	2%
CC(=O)c1cccc(NC(=O)c2c(C)nn(-c3ccc(F)cc3)c2-n2cccc2)c1	10µM*
O=C(NCc1ccccc1)c1ccc(-c2ccc(N3CCSCC3)nc2)cc1	i
CCNC(=O)N1CCC[C@@H](O)[C@H](NC(=O)c2ccc(OCc3c(C)noc3C)cc2)C1	-2%[39.2 µM]
O=C(O)/C=C/c1ccc(-c2ccc(O)c(C34CC5CC(CC(C5)C3)C4)c2)cc1	144%
SMILES	nsP2pro inh
CS(=O)(=O)N1CCc2cc(C(=O)Nc3ccc(Cl)c(C(F)(F)F)c3)ccc21	-18%
O=C1CC2(CCN([S+](=O)([O-])c3cccc(C(F)(F)F)c3)CC2)Oc2ccccc21	i
CCCOc1nccnc1NC1CCN(C(=O)c2cccnc2)CC1	i
O=C(N1CCOCC1)N1CCN(c2ccc(Cl)cc2)CC1	-1%
CC(Cc1ccc2c(c1)OCO2)NCC(O)c1ccc(O)c(O)c1 (centres undefined)	11µM*
O=C(NC1CCN(Cc2cccc(-c3cccs3)c2)CC1)c1cccc(Cl)c1	i
CCOC(=O)c1c(C)[nH]c(C)c1S(=O)(=O)N1CCC(C(=O)Nc2cc(C)ccn2)CC1	-10%
CC1(C)C(=O)N(c2ccc(C#N)c(C(F)(F)F)c2)C(=O)N1CCCCO	-12%
COc1ccc(OC)c(NC(=O)CN2C(=O)c3ccccc3Sc3ccc(C(=O)N4CCCC4)cc32)c1	-5%
COc1ccc(-n2nc(C)c([C@@H]3C=C[C@@H](NC(=S)NCC(C)C)C3)c2C)cc1	44%[39.2 µM]
C/C(=C\CO)CC/C=C(\C)C(=O)O[C@H]1[C@H](OC2OC=C(C(=O)O)C3CCC(C)(O)C23)O[C@H](CO)[C@@H](O)[C@@H]1O (some centres undefined)	48%[10 µM]
CCOC(=O)NNc1ccc(N(CC)CC(C)O)nn1 (centres undefined)	11µM*
CC(=O)NCCCC(=O)N1CCC2(CC1)CN(S(C)(=O)=O)Cc1ccccc1O2	-16%
CC1=CCC2C(C)(CO)CCCC2(C)C1CC12OC1C(O)C(CO)=CC2O (centres undefined)	-2%
CCCN(C)C(=O)Cn1c(C)ccc(NS(=O)(=O)c2ccc(C)cc2)c1=O	-13%
O=C(NCc1ccnc2[nH]ccc12)c1ccc(Cl)cc1	14µM*
Cc1ccc(-c2nonc2NC(=O)c2ccco2)cc1C	-2%
COc1ccc(CCN2C(=O)c3[nH]nc(-c4ccccc4O)c3C2c2cccc(OC)c2)cc1 (centres undefined)	20%
CC(=O)c1cccc(NC(=O)OC[C@H]2C[C@@H]3CCN2C[C@@H]3c2cc(C3CCCC3)nc(C)n2)c1	i
O=S(=O)(Nc1ccc(O)c(Sc2nc3ccccc3s2)c1)c1cc(Cl)ccc1Cl	-20%
COc1ccc(-c2cc([C@H]3CN4CC[C@H]3C[C@@H]4CNC(=O)NC3CCCCC3)n(C)n2)cc1	12%
CC1(C)SCCN(S(=O)(=O)c2ccc(Oc3ccncc3)cc2)[C@H]1C(=O)NO	0%
CCOC(=O)c1[nH]c2c(c1C)C(=S)CC(c1ccco1)C2 (centres undefined)	13µM*
COc1ccccc1N1CCN(C(=O)CCS(=O)(=O)c2ccc3c(c2)oc(=O)n3C)CC1	-14%
Cc1cccc(N2CCN(S(=O)(=O)c3cc(C(=O)Nc4ccc(Oc5ccccc5)cc4)ccc3F)CC2C)c1 (centres undefined)	-13%
SMILES	nsP2pro inh
CC1CCC(=O)CC(SCC(O)C(=O)O)CCC(=O)O1 (centres undefined)	11µM*
COc1ccccc1CNC(=O)Cc1c(C)c2cc3c(C)coc3c(C)c2oc1=O	-29%
O=C(CN1C(=O)COc2ccc(S(=O)(=O)NC3CCCC3)cc21)Nc1ccc(Cl)cc1F	-11%
COc1ccc(NC(=O)c2nc(S(=O)(=O)Cc3ccc(C)cc3)ncc2Cl)cc1	-30%
COc1ccc(NC(=O)N[C@@H]2C=C[C@@H](c3c(C)nn(CCC#N)c3C)C2)cc1	13µM*
COc1cccc2cc(-c3nc(Nc4cccc(C)c4)sc3C)c(=O)oc12	-17%
O=C(Nc1nnc(-c2ccncc2)s1)Nc1ccc(Cl)cc1Cl	i
O=C(O)c1ccc(OCCCOc2ccc(C(=O)O)cc2)cc1	3%
CCOc1ccc2oc(=O)cc(CN3CCN(Cc4ccc(C)cc4)CC3)c2c1	-18%
CN(C)Cc1cc(C[C@@H]2C[C@H](NCc3ccc(F)cc3)C2(C)C)no1	i
CC(=O)c1ccc(NC(=O)OC[C@H]2C[C@@H]3CCN2C[C@@H]3c2cc(C3CCCC3)nc(-c3ccncc3)n2)cc1	i
CCN(C(=O)Cn1nc2c3cc(F)ccc3n(Cc3cccc(C)c3)cc-2c1=O)c1cccc(C)c1	-6%
Cc1cc(C)cc(NC(=O)CSCn2nnc3c(=O)[nH]c(Cc4ccc(F)cc4)nc32)c1	-14%
CCCOc1ccc(NC(=O)C(=O)NCCCN2CCOCC2)cc1	-12%
CCOC(=O)C1CCCN(C(=O)c2nn(-c3ccc(C)cc3)c(=O)n(C)c2=O)C1 (centres undefined)	-9%
N#Cc1cccc(-c2cn3c(n2)N(C(=O)c2ccccc2F)CCC3)c1	-3%
COc1ccc(NC(=O)C2C[C@H](C)CC[C@H]2C(C)C)cc1 (some centres undefined)	-4%
CCOc1ccc(NC(=O)c2c(NCc3cccnc3)sc3c2CCC(C)C3)cc1 (centres undefined)	11µM*
COc1ccc(-c2noc(CC(=O)O)c2-c2ccc(OC)cc2)cc1	-4%
COc1ccc(C2Nc3ccccc3C(=O)N2Cc2cccc(C(F)(F)F)c2)cc1COc1ccc(NC(C)=O)cc1 (centres undefined)	5%
CC(C)CNC(=O)C1CC(c2ccccc2F)=NO1 (centres undefined)	-5%
